ALDH1A1 inh: blocks purified human ALDH1A1 activity | P00352 | AID 1030 | Purified ALDH1A1, NADH fluorescence, propionaldehyde substrate | 7.3% of 220,000 active | Potency, µM (top dose mostly 75.3 µM), without a hit: at the top dose activity, negative = inhibition, usual class: inhibitors;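 also: potency is read from the fitted curve at half-maximal effect; plate controls were no enzyme wells and a reference inhibitor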
IMPase cell inh: cell-permeable inhibitors of inositol monophosphatase (IMPase). 120,000 tested, under 10 active. AID 901. inhibition (IP1 accumulation), % at 46.1 µM. CHO-M1 cells, IP1 accumulation, HTRF TR-FRET ratio; active = well fitted curve in the direction sought with a large enough effect in the signal ratio, not every such curve was filed as active; inconclusive = small, poorly fitted or top-dose-only effect, or a change in a side signal; inactive = no such curve, though single readings can be large or run the other way; the % refers to the signal ratio;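 also: cells stimulated with carbachol in lithium chloride buffer; plate controls were DMSO basal wells for no effect and reference inhibitor wells for full effect; higher means more IMPase inhibition seen as more IP1 and lower FRET ratio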
Target sequence (P97697 whole entry, looked up): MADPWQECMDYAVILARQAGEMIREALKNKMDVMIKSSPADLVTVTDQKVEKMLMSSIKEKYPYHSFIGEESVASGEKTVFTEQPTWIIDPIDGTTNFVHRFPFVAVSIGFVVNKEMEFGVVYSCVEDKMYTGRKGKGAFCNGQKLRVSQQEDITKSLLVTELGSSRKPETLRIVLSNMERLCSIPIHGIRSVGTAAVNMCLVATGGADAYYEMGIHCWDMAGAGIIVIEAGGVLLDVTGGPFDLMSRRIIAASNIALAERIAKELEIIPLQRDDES
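In this qHTS, compounds (final up to 46 uM) act on CHO-M1 cells that are then activated through the M1 receptor with carbachol, in pH 7.4 buffer containing 50 mM LiCl, for 30 min. IP1 accumulation is quantified by the IP-One immunoassay.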
HPGD inh: blocks human HPGD enzyme activity; P15428; purified HPGD, NADH fluorescence kinetic, PGE2 substrate; Potency, µM, for the others: top-dose activity change, negative = inhibition, hits mostly inhibitors; 4.3% of 150,000 active; AID 894; also: potency is read from the fitted curve at half-maximal effect
Target sequence (P15428 whole entry, looked up): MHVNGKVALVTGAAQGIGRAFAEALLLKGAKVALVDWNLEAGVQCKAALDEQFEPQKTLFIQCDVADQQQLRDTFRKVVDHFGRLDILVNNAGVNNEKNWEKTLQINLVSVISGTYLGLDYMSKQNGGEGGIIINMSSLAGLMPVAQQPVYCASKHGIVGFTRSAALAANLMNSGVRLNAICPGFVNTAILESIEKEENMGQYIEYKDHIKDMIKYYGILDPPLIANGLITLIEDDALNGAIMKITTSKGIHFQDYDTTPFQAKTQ
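NADH formation kinetics: reaction with 30 uM PGE2 and 1 mM NAD+ (final), 20 nM enzyme, Tris-HCl pH 8 with Tween 20, after 15 min compound preincubation at room temperature. Fluorescence change, last versus first of five reads.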
* marks the source's active call; other numbers are inactive results; ? = inconclusive; . = no result shown; [ ] = dose if it differs, or a comment. Most compounds without a hit are left out; they make up all but 9% or so of the library. Unless noted, calls follow the shape of the dose curve; as a rule, active = well fitted inhibition curve with a large enough effect (not every such curve was filed as active); inconclusive = small, poorly fitted or top-dose-only effect, or another doubt; inactive = no such curve, though single readings can be large or run the other way. Unless noted, % is scaled to controls: 0 for no effect and ±100 for the full control effect.

SMILES	ALDH1A1 inh	IMPase cell inh	HPGD inh
CC(C)Sc1n[nH]c(=O)n1-c1ccccc1	-1%	.	.
Cc1ccc2c(CN3CCN(C(=O)c4ccco4)CC3)cc(=O)oc2c1C	25µM*	.	.
COc1ccc(C(=O)NC(C(=O)NCC(=O)Nc2c(C)cccc2C)C(C)C)cc1 (centres undefined)	16%	.	-1%
COc1ccccc1N1C(=O)c2ccccc2NC1c1ccncc1 (centres undefined)	?	-1	-26%
O=C(Nc1nc2ccccc2s1)c1ccc(Cl)s1	-12%	4	-10%
CC(=O)C1=C(C)NC(=O)NC1c1ccccc1 (centres undefined)	9%	2	-6%
O=S(=O)(c1ccccc1)N1CCC[C@@]2(CCN(c3ncccn3)C2)C1	?	.	-9%
Cc1ccc(OCc2n[nH]c(=S)n2C2CCCCC2)cc1	14µM*	-4	14µM*
COc1ccc(F)cc1C(=O)C1CCCN(Cc2c(C)n(C)n(-c3ccccc3)c2=O)C1 (centres undefined)	2%	.	.
Cc1cccc(C(=O)NNC(=O)CN2C(=O)c3ccccc3C2=O)c1	-2%	-1	-1%
O=[N+]([O-])c1ccc(C2OCCO2)cc1CS(=O)(=O)c1ccccc1	-7%	.	.
COc1cc(NC(=O)C2CCCO2)c(OC)cc1NC(=O)c1ccccc1 (centres undefined)	-7%	11	-4%
CC(=O)c1ccc(OCC(O)Cn2nnc3ccccc32)cc1 (centres undefined)	-2%	5	-3%
O=C(OCC#CCSc1nnc(-c2ccccc2)o1)c1cccs1	20µM*	16	16µM*
O=C(Cc1ccccc1)NCCC1=CCCCC1	-8%	.	?
COc1ccccc1OCCC(=O)NCc1ccc2c(c1)OCO2	4%	.	.
COc1ccc(NC(=O)C2CCN(C(=O)c3ccc(OC)cc3)CC2)cc1	-4%	5	-10%
CCOC(=O)CCN1C(=O)[C@H]2[C@@H]3[C@H](O)C=CC(=O)[C@H]3CC[C@H]2C1=O	-2%[13.5 µM]	.	.
COc1ccc(C(=S)N2CCCC2)cc1OC	10%	1	-15%
COc1ccc2cc(CN(CCc3ccccc3)Cc3nnnn3Cc3ccco3)c(=O)[nH]c2c1	0.079µM*	8	-12%
COc1ccccc1-n1c(-c2ccccc2)c[nH]c1=S	2.5µM*	.	.
CN1CCc2nc(SCC(=O)Nc3ccc(OC(F)(F)F)cc3)c(C#N)c(-c3cccs3)c2C1	3.2µM*	.	-24%
COC(=O)NCCOc1nc(N(C)C)nc(N(C)C)n1	-2%	2	-11%
Cn1c(SCC(=O)NNC(=O)Cc2ccccc2)nc2ccccc2c1=O	11%	.	.
O=C(O)c1cc(-n2nnnc2SCc2ccccc2F)ccc1Cl	10µM*	.	.
SMILES	ALDH1A1 inh	IMPase cell inh	HPGD inh
CCC(Cc1ccccc1)NC(=O)C1CCC(CNc2c(N3CCCC3)c(=O)c2=O)CC1 (centres undefined)	-11%	2	-8%
COC(=O)NNC(=O)CCCOc1ccc(Cl)cc1Cl	2%	.	-18%
Cc1cc(-c2n[nH]c(=S)n2/N=C/c2cc([N+](=O)[O-])ccc2Cl)n[nH]1	?	.	25µM*
CCN(CC)CC1CCCCN1CC(=O)N1c2ccccc2C(=O)Nc2cccnc21 (centres undefined)	-2%	.	.
Cc1cccc(-c2nnc(SCC3CNC(=O)O3)n2-c2ccc(Cl)cc2)c1 (centres undefined)	1.4µM*	.	-18%
CCOC(=O)/C(=C\c1cccnc1)C(=O)c1cc(C(C)=O)c(Nc2ccccc2)s1	?	10	20µM*
Cc1ccc(NS(=O)(=O)c2cc(C(=O)O)ccc2Cl)cc1C	5%	.	-3%
Cc1ccc2nc(SCC(=O)NCC3CCCO3)c(C#N)cc2c1 (centres undefined)	5%	-6	6.3µM*
COc1ccc(C2=NO[C@@H]3C(=O)N(c4ccc5c(c4)OCCO5)C(=O)[C@H]23)cc1OC	?	1	-16%
Cc1ccc(C(NC(=O)N2CC(C)OC(C)C2)C(Cl)Cl)cc1F (centres undefined)	10µM*	2	-7%
COc1ccc2[nH]cc(S(=O)(=O)c3ccc(C(C)C)cc3)c(=O)c2c1	4%	.	.
CC1(C)CC(NC(=O)C23CCC(C)(C(=O)C2)C3(C)C)CC(C)(C)N1 (centres undefined)	-1%	0	-4%
COc1ccc(C(=O)N2CCc3cc(OC)c(OC)cc3C2)cc1OC	-4%	0	-11%
CC(C)CN(C)C(=O)CCc1nnc(Cc2cccc(C(F)(F)F)c2)o1	3%	.	.
Cc1ccc(NC(=O)Cn2cccc2)c(Br)c1	-4%	7	14µM*
CCOc1cccc2cc(C(=O)Nc3nccs3)c(=O)oc12	1%	-9	-4%
O=C(O)CCN1CCOCC1	9%	-5	-6%
CCOC(=O)c1c(C)[nH]c(C2=NNC(=Nc3ccc(OCC)cc3)SC2)c1C	?	.	-17%
CN(C)C(=O)c1ccc(NC(=O)c2cccnc2)cc1	-1%	5	32µM*
Cc1ccc2nc(-c3ccc(NC(=O)COC(=O)c4ccc(=O)[nH]c4)cc3)sc2c1	3.5µM*	.	?
COc1ccc(-c2nc3ccccc3o2)cc1NC(=O)COc1ccc(C(C)(C)C)cc1	.	-5	.
OCC1(CO)COC(c2ccccc2)=N1	3%	.	.
COC(=O)c1ccccc1NC(=S)NC(=O)c1ccc(C)cc1	?	-6	-30%
CCOC(=O)c1c(-c2ccc(C)o2)csc1NC(=O)CSc1nncs1	11µM*	8	20µM*
CCOC(=O)N1CCN(C(=O)CN(c2cc(Cl)ccc2OC)S(=O)(=O)c2ccccc2)CC1	25µM*	11	-5%
SMILES	ALDH1A1 inh	IMPase cell inh	HPGD inh
Cn1ccc(C(=O)OCC(=O)Nc2cccc3ccccc23)n1	-10%	.	.
Clc1ccc(Cl)c(Nc2ccnc(SCc3ccccc3)n2)c1	-8%[13.5 µM]	.	-1%
Cc1ccc(OCCCC(=O)NC(C)c2ccccc2)cc1 (centres undefined)	?	-4	?
O=C1CCCN1CCC1CCCCN1Cc1nc(-c2cnccn2)no1 (centres undefined)	8%	.	.
CCN(CC)C(=O)Cn1nc(C)c2ccccc2c1=O	-4%	2	0%
CC(C)N(C(=O)CSc1nnc(-c2cc3ccccc3cc2O)n1Cc1ccco1)C(C)C	-6%	5	-20%
O=S(=O)(Nc1ccc(Cc2ccncc2)cc1)c1ccc(Cl)cc1	5%	.	.
O=C(CCc1nc(-c2ccccc2F)no1)NCCc1ccccc1Cl	?	-9	-6%
Cc1c(NC(=O)CSC2=C(C#N)C(c3ccccc3F)CC(=O)N2)c(=O)n(-c2ccccc2)n1C (centres undefined)	-11%	6	-7%
O=C(OCCOc1ccc(Br)cc1)c1ccc(Cl)nc1	-1%	.	.
CN(Cc1cccc(-n2cccn2)c1)C(=O)CCc1nnc(C2CCCCC2)o1	-9%	.	.
N#CC1=C(SCC(=O)Nc2ccccc2)NC(=O)CC1c1ccc(O)cc1 (centres undefined)	?	-8	-2%
CC(C)CCNC(=O)c1ccc(CSCc2cccc(F)c2)o1	?	-4	14µM*
CCCS(=O)(=O)n1nc(-c2ccc(Br)cc2)cc1N	12%	-1	-10%
FC(F)(F)c1ccccc1NC(=S)NN=C1CCCCCC1	28µM*	.	.
CCC(C)(C)n1nnnc1C(c1ccc(C)cc1)N1CCN(Cc2ccc3c(c2)OCO3)CC1 (centres undefined)	-9%	12	5%
CCOC(=O)c1c([N+](=O)[O-])c(C)[nH]c(=O)c1C#N	12%	.	.
CCOc1cc(C=O)cc(Br)c1OCC(N)=O	7.9µM*	.	.
CC(=O)OC[C@@H]1O[C@@H](O/N=C2/C[C@@H](O)[C@@H](O)[C@@H]3[C@@H]4C(=O)N(Cc5ccc6c(c5)OCO6)C(=O)[C@H]4CC[C@H]23)[C@H](OC(C)=O)[C@H](OC(C)=O)[C@@H]1OC(C)=O	7%[13.5 µM]	.	.
Cn1c(=O)c2c(nc(CN3CCN(C(=O)c4ccco4)CC3)n2Cc2ccc(Cl)cc2)n(C)c1=O	14µM*	9	-6%

Assay outcomes deposited in PubChem by National Center for Advancing Translational Sciences (NCATS).
